This is an account of results in PubChem BioAssay AID624405 (Broad Institute, 2012).

In all, about 1,900 compounds went through this assay and about 250 (13%) were called active. Roughly 4% stayed inconclusive and do not appear here.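 How the source made its calls: active means fitted curve reaches 40% rescue activity at or below the top valid dose, in every test run; inconclusive means test runs disagree, some active and some inactive; inactive means every run misses the threshold or moves the wrong way.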 Only a sample is shown. Measured potencies and affinities stand elsewhere.

This test can be described thus: suppressors of statin myotoxicity in myotubes, dose response, cell-based, C2C12 myotubes, ATP luminescence, cherry pick (AID 624405).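 Further: myotubes are challenged with simvastatin at 10 µM to lower ATP.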 Particulars: C2C12 myotubes + simvastatin, 48 h, scaled: DMSO wells 0, geranylgeraniol wells 100; series mostly up to 19.5 µM.
In the case of `CCN1CCN(c2ccc(NC(=O)Cc3ccccc3)cc2)CC1`, the result was inactive.
With `O=S(=O)(c1cccc2nsnc12)N1CCOCC1`, the outcome was inactive.
As to `COc1ccc(NC(=O)Nc2ccc3c(c2)C(=O)N([C@H](C)CO)C[C@@H](C)[C@@H](CN(C)Cc2ccc(C(F)(F)F)cc2)OCCCC[C@@H](C)O3)cc1`, the outcome was inactive.
Next, `CCC(C)(NC(=O)CNC(C)=O)C(=O)NC1CCCCC1` (centres undefined): “inactive”; `COc1ccc(C#Cc2cnc3c(c2)C(=O)N([C@@H](C)CO)C[C@@H](C)[C@H](CN(C)C(=O)Nc2cccc(OC)c2)O3)cc1`: “inactive”; `CCOCCn1c(COc2ccccc2)nc2ccccc21`: “inactive”.
As to `CCOC(=O)c1ccc2c(c1)nc(COc1ccc(OC)cc1)n2CC`, the outcome was inactive.
For the compound `O=C(CCCCCn1c(=O)[nH]c2ccsc2c1=O)NCc1ccc(F)cc1`, the outcome was inactive.
Next, `CCc1ccc(NC(=O)c2cc(-c3cccs3)on2)cc1`: “inactive”; `CCOC(=O)/C=C(\C)Nc1cc(C)nn1-c1ccccc1`: “inactive”.
For `C[C@@H]1CN([C@H](C)CO)C(=O)c2cc(NC(=O)Cc3cn(C)c4ccccc34)ccc2O[C@H]1CN(C)S(=O)(=O)c1cccs1`, the result was inactive.
Next, `O=C(NCc1ccco1)C(c1ccc(F)cc1)N(Cc1cccnc1)C(=O)Cn1nnc2ccccc21` (centres undefined): “inactive”; `C[C@@H]1CN([C@@H](C)CO)C(=O)Cc2cc(NC(=O)CCCCCC(=O)Nc3ccccc3N)ccc2O[C@H]1CN(C)Cc1ccc(C(F)(F)F)cc1`: “inactive”; `C[C@@H]1CN([C@@H](C)CO)C(=O)Cc2cc(NC(=O)CCCCCC(=O)Nc3ccccc3N)ccc2O[C@@H]1CN(C)Cc1ccc(C(F)(F)F)cc1`: “inactive”.
Next, `C[C@@H]1CN([C@H](C)CO)C(=O)Cc2cc(NC(=O)CCCCCC(=O)Nc3ccccc3N)ccc2O[C@@H]1CN(C)Cc1ccc(C(F)(F)F)cc1`: “inactive”; `C[C@@H]1CN([C@H](C)CO)C(=O)Cc2cc(NC(=O)CCCCCC(=O)Nc3ccccc3N)ccc2O[C@H]1CN(C)Cc1ccc(C(F)(F)F)cc1`: “inactive”.
In the case of `Cc1cc(C)c2c(CN3CCN(Cc4ccc5c(c4)OCO5)CC3)cc(=O)oc2c1`, the outcome was inactive.
Next, `C[C@H](CO)N1C[C@H](C)[C@@H](CN(C)Cc2ccc(C(F)(F)F)cc2)Oc2ccc(NS(=O)(=O)c3ccc(Cl)cc3)cc2CC1=O`: “inactive”.
Next, `C[C@@H]1CCCCO[C@@H](CN(C)Cc2ccc(C(F)(F)F)cc2)[C@H](C)CN([C@@H](C)CO)C(=O)c2cc(NS(=O)(=O)c3cccs3)ccc2O1`: “inactive”; `Cc1ccc(-c2cnc3c(c2)C(=O)N([C@H](C)CO)C[C@H](C)[C@@H](CN(C)C(=O)Cc2ccccc2)O3)cc1`: “inactive”; `CCC(C)(C)NC(=O)CN(C(=O)CNS(=O)(=O)c1ccccc1)c1ccccc1`: “inactive”.
Next, `COc1ccc(CN2[C@@H](CO)[C@@H]3c4ccccc4N(C(=O)c4ccccc4)C[C@@H]32)cc1`: “inactive”; `CC(C)CC(c1nnnn1C1CCCC1)N1CCN(c2ccccc2F)CC1` (centres undefined): “inactive”.
Regarding `Fc1ccc(C(c2nnnn2C2CCCC2)N2CCN(Cc3ccccc3)CC2)cc1` (centres undefined), the outcome was inactive.
Next, `Cc1ccc(NS(=O)(=O)c2ccc(C)c(C(=O)N3CCN(C)CC3)c2)cc1`: “inactive”.
Next, `Cc1ccc(-n2c(=O)cc(N3CCN(C(=O)c4ccco4)CC3)[nH]c2=O)cc1`: “inactive”; `COc1ccc(Oc2coc3c(CN(C)C)c(O)ccc3c2=O)cc1`: “inactive”.
Next, `O=C(Nc1ccc(N2CCN(C(=O)c3ccccc3)CC2)c(Cl)c1)c1ccco1`: “inactive”; `Cc1cc(N2CCN(c3nnnn3-c3ccccc3)CC2)n2ncnc2n1`: “inactive”; `C=CCSc1nnc(CSc2nc3sc4c(c3c(=O)[nH]2)CCCC4)n1-c1ccccc1`: “inactive”.
Turning to `C[C@@H]1CN([C@@H](C)CO)C(=O)c2cc(C#CC3CCCCC3)cnc2O[C@H]1CN(C)C(=O)C1CCCCC1`, the outcome was inactive.
As to `COc1cc2c(cc1OC)C(c1cc(OC)c(OC)c(OC)c1)NCC2` (centres undefined), the outcome was inactive.
For the compound `C[C@@H]1CCCCO[C@H](CN(C)C(=O)Nc2cccc3ccccc23)[C@@H](C)CN([C@H](C)CO)C(=O)c2cc(NS(=O)(=O)c3ccc(Cl)cc3)ccc2O1`, the result was inactive.
Next, `CCN(CC)C(=O)c1sc(N)c(C#N)c1C`: “inactive”; `COc1ccc(CN(C)C[C@H]2OCCCC[C@H](C)Oc3ccc(NC(=O)NC(C)C)cc3C(=O)N([C@@H](C)CO)C[C@H]2C)cc1`: “inactive”; `CS(=O)(=O)N1CCN(c2cccc(Cl)n2)CC1`: “inactive”.
`O=C(c1ccccc1CCc1ccccc1)N1CCOCC1`: the outcome was inactive.
Next, `C[C@@H]1CCCCO[C@H](CN(C)S(=O)(=O)c2ccc(F)cc2)[C@H](C)CN([C@@H](C)CO)C(=O)c2cc(NC(=O)Cc3ccccc3)ccc2O1`: “inactive”; `Cc1ccccc1C(=O)NCc1nnc(SCC(=O)N2CCN(c3ccccc3)CC2)n1C`: “inactive”; `C[C@@H]1CN([C@H](C)CO)C(=O)c2cccc(NC(=O)c3ccc(-c4nccs4)cc3)c2O[C@@H]1CN(C)C(=O)Nc1cccc2ccccc12`: “inactive”.
Next, `C[C@H]1CN([C@@H](C)CO)C(=O)Cc2cc(NC(=O)Nc3ccc4c(c3)OCO4)ccc2O[C@@H]1CN(C)Cc1ccc(-c2ccccc2)cc1`: “inactive”.
For the compound `C[C@H](CO)N1C[C@H](C)[C@@H](CN(C)Cc2ccc(-c3ccccc3)cc2)Oc2ccc(NC(=O)Nc3ccc4c(c3)OCO4)cc2CC1=O`, the outcome was inactive.
With `C[C@@H]1CCCCO[C@@H](CN(C)S(=O)(=O)c2ccc(F)cc2)[C@H](C)CN([C@@H](C)CO)C(=O)c2cc(NC(=O)Nc3cccc4ccccc34)ccc2O1`, the result was inactive.
Next, `C[C@@H]1CN([C@@H](C)CO)S(=O)(=O)c2ccc(/C=C/c3ccccc3)cc2O[C@@H]1CN(C)C(=O)NC1CCCC1`: “inactive”; `CCCn1c(SCC(=O)c2ccc(OC)c(OC)c2)nc2c1c(=O)n(C)c(=O)n2C`: “inactive”.
Regarding `Cc1ccc(N(C(=O)Cn2nnc3ccccc32)C(C(=O)NCc2ccco2)c2ccc(C)o2)cc1` (centres undefined), the outcome was inactive.
`C[C@@H]1CN([C@H](C)CO)C(=O)Cc2cc(NS(=O)(=O)c3ccc(F)cc3)ccc2O[C@H]1CN(C)Cc1ccc(Cl)c(Cl)c1`: the outcome was inactive.
Next, `C[C@@H]1CN([C@@H](C)CO)C(=O)Cc2cc(NS(=O)(=O)c3ccc(Cl)cc3)ccc2O[C@H]1CN(C)Cc1ccc(Cl)c(Cl)c1`: “inactive”; `C[C@H](CO)N1C[C@H](C)[C@@H](CN(C)Cc2ccc(Cl)c(Cl)c2)Oc2ccc(NS(=O)(=O)c3ccc(Cl)cc3)cc2CC1=O`: “inactive”; `C[C@@H]1CN([C@H](C)CO)C(=O)Cc2cc(NS(=O)(=O)c3ccc(F)cc3)ccc2O[C@H]1CN(C)Cc1ccc(C(F)(F)F)cc1`: “inactive”.
Regarding `C[C@@H]1CN([C@H](C)CO)C(=O)Cc2cc(NS(=O)(=O)c3ccc(F)cc3)ccc2O[C@@H]1CN(C)Cc1ccc(Cl)c(Cl)c1`, the result was inactive.
Next, `C[C@@H]1CN([C@H](C)CO)C(=O)Cc2cc(NS(=O)(=O)c3ccc(F)cc3)ccc2O[C@@H]1CN(C)Cc1ccc(C(F)(F)F)cc1`: “inactive”; `CCCCc1ccc(S(=O)(=O)NCCc2ccncc2)cc1`: “inactive”.
As for `C[C@H](CO)N1C[C@H](C)[C@H](CN(C)S(=O)(=O)c2ccc(F)cc2)Oc2ncc(C#Cc3cccc(F)c3)cc2C1=O`, the outcome was inactive.
Next, `CCOC(=O)C1(C)NC(c2ccc(N(C)C)cc2)C2C(=O)N(c3ccc(OC)cc3)C(=O)C21` (centres undefined): “inactive”; `C[C@@H]1CN([C@@H](C)CO)C(=O)c2cc(NS(C)(=O)=O)ccc2O[C@@H](C)CCCCO[C@@H]1CN(C)S(=O)(=O)c1ccc(Cl)cc1`: “inactive”.
Next, `CCOc1nc(Nc2ccc(F)cc2)nc(N2CCN(c3ccc(OC)cc3)CC2)n1`: “inactive”.
As for `C[C@H]1CN([C@@H](C)CO)C(=O)c2cc(NC(=O)Nc3ccc4c(c3)OCO4)ccc2O[C@@H]1CN(C)C(=O)Nc1ccc(C(F)(F)F)cc1`, the outcome was inactive.
Next, `O=C(CN(Cc1ccccc1C(F)(F)F)C(=O)CNC(=O)c1ccco1)NC1CCCC1`: “inactive”.
Take `Cc1cc(Cl)c(S(=O)(=O)N2CC(C)OC(C)C2)cc1OCC(N)=O` (centres undefined): the result was inactive.
Next, `C[C@@H]1CN([C@@H](C)CO)C(=O)c2cc(NC(=O)CCC(F)(F)F)ccc2O[C@@H](C)CCCCO[C@@H]1CN(C)Cc1ccc(C(F)(F)F)cc1`: “inactive”.
For the compound `Cc1ccc(C(=O)Nc2c(C(=O)N3CCOCC3)cnn2-c2ccccc2)cc1`, the result was inactive.
Next, `Cc1cccc(NS(=O)(=O)c2ccc(-n3cccn3)cc2)c1C`: “inactive”; `COc1ccc(NC(=O)CC2C(=O)NCCN2C(=O)c2ccc(Cl)cc2)cc1` (centres undefined): “inactive”.
In the case of `C[C@H]1CN([C@@H](C)CO)C(=O)Cc2cc(NS(=O)(=O)c3cn(C)cn3)ccc2O[C@H]1CN(C)Cc1ccc(Cl)c(Cl)c1`, the outcome was inactive.
Next, `COc1ccc(C#Cc2ccc3c(c2)O[C@H](CN(C)C(=O)Nc2cccc(OC)c2)[C@H](C)CN([C@H](C)CO)S3(=O)=O)cc1`: “inactive”; `C[C@H]1CN([C@@H](C)CO)S(=O)(=O)c2ccc(Br)cc2O[C@@H]1CN(C)S(=O)(=O)c1ccc(F)cc1`: “inactive”; `C[C@H](CO)N1C[C@H](C)[C@H](CN(C)C(=O)Nc2cc(F)ccc2F)Oc2cc(C#CC3CC3)ccc2S1(=O)=O`: “inactive”.
`C[C@H]1CN([C@@H](C)CO)S(=O)(=O)c2ccc(C#Cc3ccccc3)cc2O[C@@H]1CN(C)C(=O)Cc1ccccn1`: the outcome was inactive.
Next, `COc1ccc(C#Cc2ccc3c(c2)O[C@H](CN(C)C(=O)Nc2cccc(OC)c2)[C@H](C)CN([C@@H](C)CO)S3(=O)=O)cc1`: “inactive”.
Take `C[C@H](CO)N1C[C@H](C)[C@@H](CN(C)S(=O)(=O)c2ccc(F)cc2)Oc2cc(Br)ccc2S1(=O)=O`: the result was inactive.
Next, `O=c1oc2cc(OCc3ccc(F)cc3F)ccc2cc1-c1ccccn1`: “inactive”; `CC(=O)C[C@@H](O)CC(=O)[C@@H]1OC(=O)CCCCCCc2ccccc21`: “inactive”.
Next, `Cc1ccc(NS(=O)(=O)c2ccc(-c3ccc(=O)[nH]n3)o2)cc1Cl`: “inactive”.
